This passage reports Potency and activity change, negative = inhibition results from PubChem BioAssay (NCATS).

Records with an inconclusive call do not appear. A call without a number means that no potency is given here. Values without a mark were called inactive. The source made the active and inactive calls. Calls follow the shape of the dose curve; as a rule, active = well fitted curve in the direction sought with a large enough effect; inconclusive = small, poorly fitted or top-dose-only effect, or another doubt; inactive = no such curve, though single readings can be large; an effect the other way counts as inactive or inconclusive.

The subject of experiment [1] is Zika virus NS2B-NS3 protease. The experiment in a line: Primary screen GU AMC qHTS for Zika virus inhibitors (AID 1347154). Also: nearly all actives have a fitted effect of over 70% in size. Conditions: Zika NS2B-NS3 unlinked protease, AMC fluorogenic substrate; series mostly up to 54.1 µM. An outline of the steps: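 Fluorogenic AMC-substrate cleavage by noncovalent NS2B-NS3 protease complex (25 nM, pH 8.0 Tris buffer with Tween 20) followed for 15 minutes at room temperature (~20% conversion). Percent inhibition from ex340/em450 signal change, fitted by 4-parameter Hill equation.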
A general note: In qHTS, concentration-response curves come from the screen itself.

Experiment [2] concerns Zika virus NS2B-NS3 protease (unlinked complex). The experiment in a line: Primary screen GU Rhodamine qHTS for Zika virus inhibitors: Unlinked NS2B-NS3 protease assay (AID 1347159). Also: nearly all actives have a fitted effect of over 60% in size. Also: potency is read from the fitted curve at half-maximal effect. As to conditions: Recombinant ZIKV NS2B-NS3 protease, Rhodamine110 substrate fluorescence; series mostly up to 107 µM. An outline of the steps:
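Buffer 10 mM Tris-HCl pH 8.0, 0.01% Tween 20. Unlinked protease 25 nM; compound preincubation 15 min, RT, protected from light. Substrate Rhod110, 1.5 microM; ~15% conversion in 15 min.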

For experiment [3], the system named is Zika virus NS2B-NS3 protease (linked construct). Put plainly: Primary screen NINDS Rhodamine qHTS for Zika virus inhibitors (AID 1347160). Also: nearly all actives have a fitted effect of over 55% in size. Also: potency is read from the fitted curve at half-maximal effect. Conditions: purified NS2B-NS3 protease, Rhodamine110 substrate fluorescence; series mostly up to 57.1 µM. The method, boiled down:
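Aprotinin served as in-plate control. Conditions: 25 nM linked NS2B-NS3, pH 8.0 Tris buffer, titrated compounds, 15 min preincubation and 15 min reaction with 1.5 microM Rhod110 substrate at room temperature.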

Regarding `C[C@H](CCC(=O)O)[C@H]1CC[C@H]2[C@H]3[C@@H](CC[C@]12C)[C@@]1(C)CC[C@@H](O)C[C@H]1C[C@@H]3O`, the Potency result in experiment [1] is “inactive”. Same read-out and setting: the result for `CN(C)N=Nc1nc[nH]c1C(N)=O` reads “inactive”; that for `CC(=O)O[C@]1(C(C)=O)CC[C@H]2[C@@H]3C=C(Cl)C4=CC(=O)[C@@H]5C[C@H]5[C@]4(C)[C@@H]3CC[C@@]21C`, “inactive”. Same read-out and setting: the result for `OC[C@H]1O[C@@H](Oc2ccc(O)cc2)[C@H](O)[C@@H](O)[C@H]1O` reads “inactive”; that for `CN1c2ccccc2C(=O)N2CCc3c([nH]c4ccccc34)C21` (stereo unspecified), “inactive”; that for `N#Cc1c(N(CC(=O)O)CC(=O)O)sc(C(=O)O)c1CC(=O)O`, “inactive”. Consider `CN1[C@H]2CC[C@H]1CC(OC(=O)c1c[nH]c3ccccc13)C2` (stereo partly specified), for which the Potency entry in experiment [1] was “inactive”. As to `O=S(=O)(NCCNCC=Cc1ccc(Br)cc1)c1cccc2cnccc12`, the Potency entry in experiment [1] was “inactive”. As to `NCC1CCC(C(=O)O)CC1` (stereo unspecified), the Potency entry in experiment [1] was “inactive”. Still for that read-out and setting: the result for `CCNC(=O)Nc1ccc(Oc2ncnc(N)c2C=NOC)cc1Cl` reads “inactive”; that for `C=CCc1cccc(C=NNC(=O)CN2CCN(Cc3ccccc3)CC2)c1O`, “inactive”; that for `CCCCC(C=O)NC(=O)C(CC(C)C)NC(=O)OCc1ccccc1` (stereo unspecified), “inactive”. On the same count and under the same terms, the result for `CCOC(=O)N1CCN([N+]([O-])=NOc2cc(ON=[N+]([O-])N3CCN(C(=O)OCC)CC3)c([N+](=O)[O-])cc2[N+](=O)[O-])CC1` reads “inactive”. On to `Cc1cc2c(cc1C1(c3ccc(C(=O)O)cn3)CC1)C(C)(C)CCC2(C)C`, for which, in experiment [1], the Potency result was “inactive”. For the same compound, the Potency was 10 µM (active) in experiment [2] and 14.1 µM (active) in experiment [3]. In the case of `CN1CCc2c(n(Cc3ccc(C(=O)NO)cc3)c3ccccc23)C1`, the Potency result in experiment [1] and in experiment [2] was “inactive” each time. On to `CC1=C(C(=O)Nc2cc3cn[nH]c3cc2F)C(c2ccc(C(F)(F)F)cc2)CC(=O)N1` (stereo unspecified), for which the Potency entry in experiment [1] and in experiment [2] was “inactive” in each case. With `CCN1CCN(c2ccc(Nc3cc(N(C)C(=O)Nc4c(Cl)c(OC)cc(OC)c4Cl)ncn3)cc2)CC1`, the Potency result in experiment [1] and in experiment [2] was “inactive” throughout.

Regarding `Cc1cccc2c1CC[C@H](CN1CCC(c3c(Cl)cccc3Cl)CC1)C[C@@H]2O`, the Potency result in experiment [1] and in experiment [2] was “inactive” in each case. In the case of `CN[C@@H]1[C@@H](O)[C@@H](O[C@@H]2[C@@H](O)[C@H](O[C@H]3O[C@H](CN)[C@@H](O)[C@H](O)[C@@H]3O)[C@@H](N)C[C@@H]2NC(=O)[C@@H](O)CN)OC[C@]1(C)O`, the Potency entry in experiment [1] is “inactive”. With `Cc1cnc(CNC(=O)c2c(=O)c3ccc(N4CCCN(C)CC4)nc3n3c2sc2ccccc23)cn1`, the Potency entry in experiment [1] is “inactive”. In experiment [2], the activity change, negative = inhibition was 5.25% [at 19.1 µM]. In the case of `CCc1cccc(CC)c1NC(=O)N1Cc2[nH]nc(NC(=O)c3ccc(N4CCN(C)CC4)cc3)c2C1`, the Potency result in experiment [1], in experiment [2] and in experiment [3] was “inactive” in each case. Take `C[C@@H](NC(=O)c1ncnc(N)c1Cl)c1ncc(C(=O)Nc2cc(C(F)(F)F)c(Cl)cn2)s1`: the Potency entry in experiment [1] and in experiment [2] was “inactive” each time. Regarding `O=C(O)c1ccc(O)c2ncc(N3CCOCC3)cc12`, the Potency entry in experiment [1] was “inactive”. For `Cc1cc(C(C)Nc2ccccc2)c2nc(N3CCOCC3)cc(=O)n2c1` (stereo unspecified), the Potency result in experiment [1] and in experiment [2] was “inactive” throughout.

For the compound `CCCCC(F)(F)[C@@]1(O)CC[C@H]2[C@H](CC(=O)[C@@H]2CCCCCCC(=O)O)O1`, the Potency result in experiment [1], in experiment [2] and in experiment [3] was “inactive” in each case. On to `Cc1ccc2c(c1)c1c(n2CCc2ccc(C)nc2)CCN(C)C1`, for which the Potency entry in experiment [1] and in experiment [2] was “inactive” each time. As to `CNc1nc(Nc2ccc(C(=O)N3CCOCC3)cc2OC)ncc1Cl`, the Potency result in experiment [1] and in experiment [2] was “inactive” throughout. With `CN[C@@H](C)[C@H]1[C@H](O)C[C@@]2(C)[C@@H]3CC[C@H]4C(C)(C)[C@@H](NC)CC[C@@]45C[C@@]35CC[C@]12C`, the Potency entry in experiment [1] is “inactive”. Moreover, the activity change, negative = inhibition in experiment [2] was 119% [at 19.1 µM].

On to `O=C(CCCN1CCN(c2ccc(F)cc2)CC1)NC1c2ccccc2CSc2ccccc21` (stereo unspecified), for which the Potency result in experiment [1], in experiment [2] and in experiment [3] was “inactive” each time. On to `CCn1c(-c2nonc2N)nc2cncc(CNC3CCNCC3)c21`, for which the Potency result in experiment [1] and in experiment [2] was “inactive” each time. For the compound `Cn1cnc(-c2cc3nccc(Oc4ccc(NC(=S)NC(=O)Cc5ccccc5)cc4F)c3s2)c1`, the Potency result in experiment [1] and in experiment [2] was “inactive” each time. Regarding `CC1CCN(c2cc(N3CCN(C)CC3)ccc2NC(=O)c2cc(C#N)c[nH]2)CC1`, the Potency entry in experiment [1], in experiment [2] and in experiment [3] was “inactive” in each case. For `CC(=O)OCC(=O)[C@@]1(O)CC[C@H]2[C@@H]3CCC4=CC(=O)C=C[C@]4(C)[C@@H]3[C@@H](O)C[C@@]21C`, in experiment [1], the Potency result was “inactive”. As for `COC(=O)N1CCN(Cc2cccc(NC(=O)Nc3ccc(C)nc3)c2F)CC1`, the Potency result in experiment [1] and in experiment [2] was “inactive” throughout. Consider `Clc1ccc(C2(c3ccc(-c4cn[nH]c4)cc3)CCNCC2)cc1`, for which the Potency entry in experiment [1] and in experiment [2] was “inactive” in each case. For the compound `C[C@@H](N)c1ccc(C(=O)Nc2ccnc3[nH]ccc23)cc1`, the Potency entry in experiment [1] and in experiment [2] was “inactive” each time.
